Source: PubChem (National Center for Advancing Translational Sciences (NCATS))
ClpP mod = qHTS Assay for Activators of ClpP | ATP-dependent Clp protease proteolytic subunit (Bacillus subtilis (strain 168)), P80244 | purified B. subtilis ClpP, FRET peptide cleavage, 20 min | Potency, µM (series often up to 57.5 µM), without a hit: top-dose activity change, negative = active | 340,000 compounds, 1.9% hits | AID 651965, 2013; active means well fitted falling curve with a large enough effect; inconclusive means small, poorly fitted or top-dose-only effect; inactive means no such curve, though single readings can be large or run the other way; further: potency means the concentration at half of the fitted maximal effect; the source files actives as falling curves though it sought activators and does not explain the sign; nearly all actives have a fitted effect of over 65% in size
Target sequence (P80244 whole entry, looked up): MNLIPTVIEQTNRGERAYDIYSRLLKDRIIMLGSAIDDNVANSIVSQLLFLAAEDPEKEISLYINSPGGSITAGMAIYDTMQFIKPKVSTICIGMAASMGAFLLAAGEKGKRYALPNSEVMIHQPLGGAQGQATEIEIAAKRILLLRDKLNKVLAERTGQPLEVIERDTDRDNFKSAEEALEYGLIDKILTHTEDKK
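Purified B. subtilis ClpP, 10 microg/mL final in Tris/HCl pH8 with KCl, BSA, glycerol and Tween-20, cleaved an Abz/nitrotyrosine-quenched decapeptide. Fluorescence (ex 320, em 430) was read at 0 and 20 min at room temperature. Delta was normalized to 5.8 microM ADEP and DMSO/no-enzyme controls.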
BCR signal inh = chronic active BCR signaling inhibition | ABC-DLBCL IkBa-CBG/CBR reporter, luminescence ratio, 4 h | Potency, µM (series often up to 46.1 µM), inactives show at the highest dose activity change, negative = inhibition, hits mostly inhibitors | 340,000 compounds, 0.05% hits | AID 493014; active means well fitted inhibition curve with a large enough effect in the signal ratio, with a control signal flat, not every such curve was filed as active; inconclusive means small, poorly fitted or top-dose-only effect, or effect the other way, or a change in a side signal; the % refers to the signal ratio;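 further: potency means the concentration at half of the fitted maximal effect; plate controls were basal doxycycline-induced cells for no effect and cells given 10 µM MG132 for full effect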
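TMD8 ABC-DLBCL cells carrying doxycycline-inducible green luciferase fused to IkappaBalpha plus unfused red luciferase were exposed to compounds (up to 46 uM) for 4 hrs at 37C. Activity came from the overlap-corrected green/red luminescence ratio.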
LDHA block = LDHA (human) enzyme inhibition; P00338; purified LDHA, NADH/diaphorase-resazurin fluorescence; hits give low values; activity change, % (values are at about 110 or 230 µM); 480,000 compounds, 0.15% hits; AID 1347041; in the data active means activity change below about -30%; inconclusive means mostly about -25% to -30%;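 further: plate controls were DMSO wells for no effect and wells without enzyme for full effect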
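Human LDH5 (2 nM) was incubated with 0.06 mM NADH and 0.2 mM pyruvate for 5 min at room temperature in Tris pH 7.4. Remaining NADH was coupled through diaphorase/resazurin, and resorufin fluorescence was read at 0 and 20 min.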
hERG WT inh = inhibitors of human wildtype KCNH2 potassium channel. Q12809. activity change, % at 1.84 µM. AID 720551. U2OS, BacMam KCNH2, thallium flux FluxOr; hits give low values. 340,000 compounds, 0.37% hits;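 active means maximum activity change below -70%; inconclusive means maximum activity change between -70% and -50%; inactive means maximum activity change above -50%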; further: on the % scale 0 is the no-effect control and ±100 the full control effect
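U2OS cells transduced with wild-type KCNH2 virus are loaded with FluxOr dye for 45 min, and thallium flux is measured in kinetic reads before and after stimulation buffer. Rate constants are normalized to DMSO controls.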
KCNH2 3.1 block = blocks the human KCNH2 3.1 channel isoform | U2OS KCNH2 3.1, thallium flux FluxOr; hits give low values | activity change, % (tested at about 1.8 µM) | 340,000 compounds, 0.95% hits | AID 720553;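 active means maximum activity change below -70%; inconclusive means maximum activity change from -70% to -50%; inactive means maximum activity change above -50%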;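 further: thallium influx rate constant from kinetic fluorescence after stimulation buffer; on the % scale 0 is the no-effect control and ±100 the full control effect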
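U2OS cells transduced with KCNH2 3.1 mutant virus (1.77 x 10^8 /mL, 4 h), plated overnight at 37 C, loaded 45 min with FluxOr dye plus Red40 quencher. Thallium flux rate constant from kinetic reads after stimulation buffer, normalised to controls.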
ALOX12 inh = inhibitors of human 12S-lipoxygenase ALOX12. P18054. purified 12hLO, xylenol orange hydroperoxide absorbance. Potency, µM (highest dose often 108 µM), for the others: top-dose activity change, negative = inhibition, usual class: inhibitors. 580,000 compounds, 1.1% hits. AID 1671190; active means well fitted inhibition curve with a large enough effect; inconclusive means small, poorly fitted or top-dose-only effect, or another doubt; inactive means no such curve, though single readings can be large or run the other way; further: potency means the concentration at half of the fitted maximal effect; on the % scale 0 is the no-effect control and ±100 the full control effect
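Purified human 12hLO at 150 nM in 25 mM Hepes, 0.01% Triton X-100, pH 7.0, preincubated 15 min at room temperature with compound. Reaction started with 40 uM arachidonic acid, 30 min at room temperature. Hydroperoxide measured by Fe-xylenol orange, 573/405 nm absorbance ratio.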
Active calls of the source: *; ! = a repeat was not active; [ ] = another dose, or the depositor's remark. This is a sample that favours compounds with a hit; in the whole collection about 3% have one here.

`Cc1ccc(-c2cccc(C(=O)N3CCCC(O)(CN4CCCC4)C3)c2)o1` (stereo not drawn) gave ALOX12 inh 82%.
Screening Cn1cnc2c1c(=O)n(CC(=O)NCc1ccccc1OC(F)F)c(=O)n2C returned LDHA block 4 and ALOX12 inh -7%.
`COc1ccc(CN2CCC(C(=O)c3cccc(Cl)c3)CC2)cc1` gave ClpP mod 1%, BCR signal inh 0%, LDHA block -1, hERG WT inh inconclusive, KCNH2 3.1 block -108* and ALOX12 inh 0%.
`CSc1ccc(/C=C2\CCC(C3CCCC3)C2=O)cc1` (stereo not drawn) gave LDHA block 10 and ALOX12 inh inconclusive.
`COc1ccc(NC2=CC(c3ccc(OC)cc3)N(c3ccc(OC)cc3)C2=O)cc1` (stereo not drawn) gave ClpP mod -10%, BCR signal inh 3%, LDHA block 0, KCNH2 3.1 block -11 and ALOX12 inh -28%.
Screening COc1cccc(CN)c1OCC(C)C returned LDHA block 1 and ALOX12 inh -1%.
Cc1ccc(-c2nn(-c3ccccc3)cc2C2CC(c3cccs3)=NN2C(=O)CCCC(=O)O)cc1 (stereo not drawn) was read as ClpP mod -26%, BCR signal inh 6%, LDHA block 7, hERG WT inh -5, KCNH2 3.1 block 8 and ALOX12 inh inconclusive.
For C[C@@H](NC(=O)Nc1ccccc1)c1onc(-c2ccc(F)cc2)c1C(=O)O the results were ALOX12 inh 63µM*.
CCCCC(=O)OCCNC(=O)c1cc2ccccc2oc1=O was read as ClpP mod 25µM*, BCR signal inh -15%, LDHA block -3, hERG WT inh -3, KCNH2 3.1 block -19 and ALOX12 inh -3%.
For CCOC(=O)c1sc2nc(CSc3ccccc3)nc(N3CCC(C(N)=O)CC3)c2c1C the results were BCR signal inh 16%, LDHA block 0, hERG WT inh -225*, KCNH2 3.1 block -191* and ALOX12 inh -23%.
For COc1ccc(NC(=O)CC(C)NCCCN2CCCC2=O)cc1 (stereo not drawn) the results were ClpP mod 1%, BCR signal inh 3%, LDHA block -11, hERG WT inh -333*, KCNH2 3.1 block 7 and ALOX12 inh -16%.
`COc1ccc2[nH]c(C)c(CC(=O)O)c2c1` gave LDHA block 32 and ALOX12 inh inconclusive.
O=C(COc1ccc(F)cc1)Nc1ccc(-c2nnc3n2CCCC3)cc1 was read as ALOX12 inh 32µM*.
COc1ccc2[nH]c(C[C@@H]3C[C@@H](C(C)C)[C@H](CN(C)C)C=C3C)nc2n1 was read as ALOX12 inh 93%[176 µM].
`CCc1ccc(N2CCC(CN)C2)cc1` (stereo not drawn) gave LDHA block -25 and ALOX12 inh inconclusive.
Screening O=C(CN1CCN(Cc2ccc(Cl)cc2)C1=O)NCCCN1CCN(c2ccc(F)cc2)CC1 returned ClpP mod -3%, BCR signal inh 12%, LDHA block -2, hERG WT inh -116*, KCNH2 3.1 block -97* and ALOX12 inh -20%.
CCCCSC1=C(C#N)C(c2ccccc2C)CC(=O)N1 (stereo not drawn) was read as ClpP mod 0%, BCR signal inh 11%, LDHA block -1, hERG WT inh -311*, KCNH2 3.1 block 5 and ALOX12 inh 0%.
For Cc1ccc(Sc2cc(C(=O)NCCN(C)C)c3ccccc3n2)cc1 the results were ClpP mod 1%, BCR signal inh 0%, LDHA block -1, hERG WT inh 6, KCNH2 3.1 block -96* and ALOX12 inh inconclusive.
`Cc1cc(OCc2cn3cccnc3n2)ccc1Cl` gave ClpP mod 16µM*, BCR signal inh 1%, LDHA block -8, hERG WT inh 9, KCNH2 3.1 block -10 and ALOX12 inh -20%.
Cc1ccc(Nc2nc(NCC3CC3)nc3ccsc23)c(C)c1 was read as ClpP mod -7%, LDHA block -1 and ALOX12 inh 40µM*.
Screening c1cncc(-c2nccc(NCc3cccs3)n2)c1 returned ALOX12 inh 20µM*.
For CN1C(=O)C2(C(C#N)=C(N)N(c3cc(Cl)cc(Cl)c3)C3=C2C(=O)CCC3)c2ccccc21 (stereo not drawn) the results were ClpP mod 0%, BCR signal inh -12%, LDHA block -6, hERG WT inh 1, KCNH2 3.1 block -5 and ALOX12 inh 2%.
Screening C=CCn1c(SCC(=O)Nc2ccc(S(N)(=O)=O)cc2)nnc1-c1cnccn1 returned ClpP mod -1%, BCR signal inh 0%, LDHA block 1, hERG WT inh -143*, KCNH2 3.1 block -12 and ALOX12 inh -1%.
`COc1cc(C2NC(=O)NC(O)(C(F)(F)F)C2C(C)=O)cc(OC)c1OC` (stereo not drawn) gave ClpP mod -3%, BCR signal inh 1%, LDHA block 1, hERG WT inh -186*, KCNH2 3.1 block -3 and ALOX12 inh 13%.
Screening CC1CC2(CCCCC2)Nc2c1ccc1ccccc21 (stereo not drawn) returned ClpP mod 18µM*, BCR signal inh inconclusive, LDHA block 12, hERG WT inh -4, KCNH2 3.1 block -9 and ALOX12 inh 130%.
COc1ccc(N2C(=O)c3ccccc3NC2c2ccc(OC)c(COc3ccccc3F)c2)cc1 (stereo not drawn) was read as ClpP mod 4% and LDHA block -7.
Screening COc1cccc(C2CC(c3ccccc3Cl)n3nc(N)nc3N2)c1 (stereo not drawn) returned ClpP mod 1%, BCR signal inh -8%, LDHA block 12, hERG WT inh 4, KCNH2 3.1 block -23 and ALOX12 inh -19%.
For CCc1ccc(CCC(=O)N2CCC(C(=O)Nc3cc(C)ccn3)CC2)cc1 the results were LDHA block -8 and ALOX12 inh 10%.
`O=C(/C=C/c1ccccc1)Nc1ccc(N2CCCCC2)cc1` gave ClpP mod 1%, BCR signal inh 0%, LDHA block 3, hERG WT inh 19, KCNH2 3.1 block -81* and ALOX12 inh -23%.
